{
  "source": "ChEMBL document CHEMBL4888484",
  "about": "“Replenishing the malaria drug discovery pipeline: Screening and hit evaluation of the MMV Hit Generation Library 1 (HGL1) against asexual blood stage Plasmodium falciparum ,using a nano luciferase reporter read-out” (2022)",
  "note": "Hit rate of the full screen: of about 150,000 compounds, about 540 (0.36%) showed an effect of 50% or more. What follows is part of a selection rich in strong results, with near analogues and random picks from the rest.",
  "data": [
    {"tested_on": "Plasmodium falciparum", "assay": "Primary screen in NF54 nanoGlo assay, in single point, at 2uM, 72h; a lower Z score goes with more inhibition", "assay_type": "functional, Erythrocyte", "conditions": "timepoint 72 hour", "units": {"% Inhibition": "%"}, "values": [
      {"molecule": "C[C@@H](Cc1ccc(F)cc1)NCC(C)(C)C(N)=O", "% Inhibition": -4, "Z score": 0.56},
      {"molecule": "Cc1sc2ncnc(N3CCN4CCC[C@H]4C3)c2c1C", "% Inhibition": -5, "Z score": 0.64},
      {"molecule": "CCC(=O)Nc1ccc(C)c(NC(=O)C2(c3ccccc3)CCN(C)CC2)c1", "% Inhibition": -9, "Z score": 1.09},
      {"molecule": "CC(Cc1ccccc1Br)NC(C)c1cccnc1", "note": "(configuration not stated)", "% Inhibition": 2, "Z score": -0.27},
      {"molecule": "C=CCCC(CN1C[C@H]2CC=CC[C@H]2C1)Oc1ncc(F)cn1", "note": "(some centres not stated)", "% Inhibition": 75, "Z score": -13.95},
      {"molecule": "COCCn1ccc(C(=O)NC(C)(C)c2ccc(F)cc2Cl)n1", "% Inhibition": 4, "Z score": -0.52},
      {"molecule": "Cc1cnc(N2C[C@H]3CN(C)C[C@H]3C2)c(Br)c1", "% Inhibition": -1, "Z score": 0.19},
      {"molecule": "Fc1cc(CNCC(F)F)ccc1Cl", "% Inhibition": -7, "Z score": 0.98},
      {"molecule": "CC(C)CCC(=O)N1CCC2CCN(C)CC21", "note": "(configuration not stated)", "% Inhibition": -3, "Z score": 0.4},
      {"molecule": "N#Cc1ccc(N[C@H]2CCN(C3CCOCC3)C2=O)cc1C(F)(F)F", "% Inhibition": 1, "Z score": -0.05},
      {"molecule": "Cc1ccc(C)n1[C@@H](Cc1cnc[nH]1)C(=O)O", "% Inhibition": -1, "Z score": 0.15},
      {"molecule": "CN(Cc1ccccc1)C[C@H]1C[N@@]2CC[C@H]1C[C@@H]2CNC(=O)c1ccccc1", "% Inhibition": 11, "Z score": -1.99},
      {"molecule": "Cc1nc[nH]c1CN1C[C@H]2CC[C@@H](C1)N(C(=O)Cc1ccncc1)C2", "% Inhibition": -5, "Z score": 0.88},
      {"molecule": "CN(C)C1(CNc2ccc(C#N)c(Cl)c2)CCOCC1", "% Inhibition": -5, "Z score": 0.53},
      {"molecule": "CN1CCC2CCN(C(=O)Nc3nccs3)C2C1", "note": "(configuration not stated)", "% Inhibition": -8, "Z score": 0.77},
      {"molecule": "COc1ccc2c(c1)OC[C@@]1(C(=O)O)CN(CCC(F)(F)F)C[C@@H]21", "% Inhibition": 3, "Z score": -0.33},
      {"molecule": "c1cc(N2CC[C@@]3(CCCNC3)C2)c2sccc2n1", "% Inhibition": 98, "Z score": -16.03},
      {"molecule": "CN1CC[C@@]2(CCCN(c3ccncc3F)C2)C1", "% Inhibition": -8, "Z score": 0.76},
      {"molecule": "CN1CCC[C@@]2(CCN(c3ccncc3C3CC3)C2)C1", "% Inhibition": 0, "Z score": 0.05},
      {"molecule": "O=C(CNc1ccc(Cl)c(F)c1)N1CCC2(CC1)OCCO2", "% Inhibition": 28, "Z score": -3.19},
      {"molecule": "COc1cccc(CNC(=O)N2CC[C@@H]3CCN(C)C[C@@H]32)n1", "% Inhibition": 88, "Z score": 0.42},
      {"molecule": "O=C(c1ccccc1)c1cc(Cl)ccc1NC(=O)[C@H]1CC(=O)N(c2ccc(F)cc2)C1", "% Inhibition": 56, "Z score": -9.01},
      {"molecule": "CN1CCN(CC(=O)N2CCC3(CC2)OCCO3)c2ccc(Cl)cc21", "% Inhibition": -13, "Z score": 2.46},
      {"molecule": "Fc1cnc(N2C[C@@H](c3ccccc3)[C@@H]3[C@H]2C2CCN3CC2)nc1", "% Inhibition": -13, "Z score": 2.17},
      {"molecule": "c1ccc2c(CN3CCCCCC3)c[nH]c2c1", "% Inhibition": 5, "Z score": -0.53},
      {"molecule": "c1cc2c(cc1CCN1CCCC1)CCO2", "% Inhibition": -12, "Z score": 1.27},
      {"molecule": "CCCS(=O)(=O)NC[C@H]1C[C@@H]2CCN1C[C@@H]2c1cc(C(CC)CC)nc(-c2ccncc2)n1", "% Inhibition": 35, "Z score": -3.34},
      {"molecule": "COc1ccc(NC(=O)CN2CC=C(c3cnn(C)c3)CC2)cc1Cl", "% Inhibition": -9, "Z score": 1.67},
      {"molecule": "Cc1cc(C(=O)NC2CC(C)n3ccnc32)nn1C(C)C", "note": "(configuration not stated)", "% Inhibition": 62, "Z score": -7.62},
      {"molecule": "CCC(CC)c1cc([C@H]2CN3CC[C@H]2C[C@@H]3CO)nc(-c2ccncc2)n1", "% Inhibition": 25, "Z score": -2.22},
      {"molecule": "CC(C)(N)Cc1ccc(C(F)(F)F)cc1", "% Inhibition": 1, "Z score": -0.09}
    ]}
  ]
}
